Laboratory results published in PubChem BioAssay.
Calls of active or inactive are those of the source. Unless noted, no rule for the calls is given here.

Legend:
[1] = test system: Wnt5a (protein binding on small-molecule microarray); experiment: Wnt5a binders on small-molecule microarray, primary screen, biophysical, 635/667 nm fluorescence (AID 1142); conditions: 635 nm fluorescence, higher = more signal;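 also: fluorescence read at 667 nm with signal to noise per printed feature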
[2] = cell viability in Huh7 cells, primary screen, cytotoxicity control for HCV replication inhibitor project, CellTiter-Glo luminescence, basal, 48 h (AID 1143); conditions: Huh7 HCV replicon, higher = more signal, called active from +8 up or from −8 down;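 also: Huh7 hepatoma cells carrying a hepatitis C replication reporter with no stimulus; test concentration not given here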
[3] = P. aeruginosa biofilm formation inhibitors, primary screen, PAO1 strain, BacTiter-Glo luminescence, LB-PBS (AID 1144); conditions: 12 h, higher = more signal
[4] = CREB reporter modulators without forskolin, primary screen, cell-based, PC12, CRE-LacZ reporter, unstimulated (AID 1145); conditions: no forskolin, luminescence, 4.5 h, higher = more signal, called active from +8 up or from −8 down
[5] = CREB reporter modulators under forskolin, primary screen, cell-based, PC12, CRE-LacZ reporter, forskolin-stimulated (AID 1146); conditions: luminescence, 4.5 h, higher = more signal, called active from +8 up or from −8 down;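 also: PC12 cells with 6xCRE LacZ reporter stimulated by forskolin 10 µM; beta-galactosidase reporter signal reflecting CREB driven transcription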
[6] = target: Streptavidin (Streptomyces avidinii) (UniProt P22629); experiment: streptavidin binders on small-molecule microarray, primary screen, artefact control for SMM compound annotation, biophysical, 635/667 nm fluorescence (AID 1147); conditions: streptavidin binding, higher = more signal;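 also: signal reflects streptavidin binding to arrayed compounds as a control protein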
[7] = small-molecule binders of probe aInhba, primary screen, biochemical, small-molecule microarray, 635/667 nm fluorescence (AID 1148); conditions: higher = more signal;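 also: score merges 667nm spot fluorescence with signal-to-noise for antibody binding to printed compounds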
Torsin-1A (Homo sapiens) [8] = target: Torsin-1A (Homo sapiens) (UniProt O14656); experiment: torsin A binders from cell lysate, primary screen, small-molecule microarray, wild-type, 635/667 nm (AID 1149); conditions: COS7 hTOR1A-WT lysate, 635 nm fluorescence, higher = more signal
Torsin-1A (Homo sapiens) [9] = target: Torsin-1A (Homo sapiens) (UniProt O14656); experiment: small-molecule binders of mutant TOR1A in lysate, primary screen, cell lysate, small-molecule microarray, COS7 lysate, 635/667 nm fluorescence (AID 1150); conditions: COS7 hTOR1A mutant lysate, 635 nm fluorescence, higher = more signal;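 also: score pools 667 nm emission and signal to noise measuring lysate protein binding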
[10] = test system: Sonic hedgehog protein (Shh); experiment: small-molecule binders of Shh protein, primary screen, biochemical, small-molecule microarray, 635/667 nm fluorescence (AID 1151); conditions: small-molecule microarray binding, 635 nm fluorescence; higher = more signal;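 also: Shh protein binding to compounds spotted on small-molecule microarray slides; score combines spot fluorescence intensity with signal-to-noise across triplicate slides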

Chain of Torsin-1A (Homo sapiens) (O14656 whole entry, looked up): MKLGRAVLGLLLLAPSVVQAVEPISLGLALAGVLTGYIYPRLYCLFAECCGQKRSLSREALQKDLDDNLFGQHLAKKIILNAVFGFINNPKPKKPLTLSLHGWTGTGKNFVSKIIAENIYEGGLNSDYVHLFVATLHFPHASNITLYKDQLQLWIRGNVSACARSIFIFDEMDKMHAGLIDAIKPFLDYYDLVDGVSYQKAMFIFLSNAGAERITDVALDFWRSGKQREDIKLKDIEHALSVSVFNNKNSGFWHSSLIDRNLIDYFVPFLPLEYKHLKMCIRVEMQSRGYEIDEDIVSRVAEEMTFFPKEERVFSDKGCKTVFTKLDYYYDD
Chain of Streptavidin (Streptomyces avidinii) (P22629 whole entry, looked up): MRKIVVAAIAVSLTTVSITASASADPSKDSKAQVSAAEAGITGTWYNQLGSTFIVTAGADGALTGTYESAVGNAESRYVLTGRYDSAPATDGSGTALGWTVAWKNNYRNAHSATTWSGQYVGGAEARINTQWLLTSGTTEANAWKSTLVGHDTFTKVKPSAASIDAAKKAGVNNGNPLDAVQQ

Compound	composite z-score [1]	z-score [2]	z-score [3]	z-score [4]	z-score [5]	composite z-score [6]	composite z-score [7]	composite z-score (Torsin-1A (Homo sapiens) [8])	composite z-score (Torsin-1A (Homo sapiens) [9])	composite z-score [10]
C[C@H]1Cc2c(-c3ccccc3)nc3c(c2CO1)CN(CCOc1ccccc1)CC3	0.379	-0.239 (inactive)	-0.888 (inactive)	2.92 (inactive)	-1.46 (inactive)	0.277	-0.0313	0.132	0.565	1.17
CC(=O)OC[C@H]1O[C@H](CCON=C(C)CCC(=O)OC[C@H]2O[C@H](C#Cc3ccccc3)C=C[C@@H]2Oc2ccc(C)cc2)C=C[C@@H]1OC(C)=O	0.0159	-0.474 (inactive)	0.037 (inactive)	0.894 (inactive)	0.452 (inactive)	0.238	-0.231	0.595	0.139	0.688
COC(=O)[C@@H]1CC[C@H](C)[C@@H](c2ccc(C)cc2)N1C(=O)c1ccc(C=NOC(C)CN2CCCCc3nc(C)c(C)cc32)cc1 (stereo not given in full)	0.595	-3.62 (inactive)	-0.356 (inactive)	1.81 (inactive)	1 (inactive)	0.48	-0.0791	-0.269	-0.332	0.328
COC(=O)[C@@H]1CC[C@H](C)[C@@H](c2ccc(C)cc2)N1C(=O)c1ccc(C=NOC[C@@H](O)COCc2ccco2)cc1	-0.523	-1.83 (inactive)	1.18 (inactive)	5.89 (inactive)	-0.309 (inactive)	-1.24	-0.341	-1.72	-2.05	-0.334
CC(C)(C)N1CC=CC23O[C@@H]4C=CCCOC(=O)C4[C@H]2C(=O)N(CCCCCO)[C@@H]3C1=O (stereo not given in full)	0.37	-0.128 (inactive)	-0.174 (inactive)	0.333 (inactive)	-0.329 (inactive)	-0.102	0.214	1.11	0.879	0.992
COCCOC(=O)N1C(=O)[C@@]2(c3ccccc31)[C@H](C(N)=O)[C@H]1C(=O)O[C@H](c3ccccc3)[C@H](c3ccccc3)N1[C@@H]2c1ccccc1OCCO	0.491	-4.01 (inactive)	1.67 (inactive)	0.362 (inactive)	0.406 (inactive)	0.662	0.126	0.918	0.815	1.19
C=CCN1C(=O)[C@]2(O[C@H](CCn3cc(CCO)nn3)[C@@H]([Si](C)(C)c3ccc(OC)cc3)[C@@H]2C)c2cc(N3CCOC3=O)ccc21	-0.246	-4.23 (inactive)	-0.771 (inactive)	7.08 (inactive)	0.144 (inactive)	1.32	-0.253	0.419	0.855	0.6
CCCCCCc1nc(CCCc2cc3c(c(CCCCCC)n2)[Si](C(C)C)(C(C)C)O[C@H]3c2ccccc2)cc2c1[Si](C(C)C)(C(C)C)O[C@H]2c1ccccc1	-0.0661	-0.636 (inactive)	0.182 (inactive)	-0.0106 (inactive)	-0.222 (inactive)	0.0479	-0.0972	-0.285	-0.0949	0.406
CC(C)CON=C1[C@H]2CCn3c(=O)n(-c4ccccc4)c(=O)n3[C@H]2[C@H](O)[C@@H]2O[C@H]12	0.134	0.893 (inactive)	0.291 (inactive)	0.797 (inactive)	0.148 (inactive)	-0.142	-0.102	0.235	0.189	0.445
CCOC(=O)CCN1C(=O)[C@H]2[C@H]3[C@H](O)[C@H](O)CC(=NOC[C@@H](O)COCc4ccco4)[C@@H]3CC[C@H]2C1=O	-0.0579	-0.632 (inactive)	-0.35 (inactive)	0.251 (inactive)	0.069 (inactive)	0.663	-0.197	0.584	-0.0032	-0.825
CCOC(=O)NN=C1C[C@@H](O)[C@@H](O)[C@@H]2[C@@H]3C(=O)N(CC)C(=O)[C@@H]3CC[C@@H]12	-0.0087	0.225 (inactive)	-0.0164 (inactive)	-0.205 (inactive)	0.104 (inactive)	-0.124	-0.324	0.0252	-0.0727	0.784
C[C@@H]1CCC2C(=O)N(Cc3ccccc3)C[C@@H](O)CN2[C@H]1c1ccc(Br)cc1 (stereo not given in full)	-0.412	-2.02 (inactive)	-1.54 (inactive)	2.28 (inactive)	-0.284 (inactive)	0.398	-0.0719	0.866	1.42	0.228
COC(=O)CC=C[C@@H](C)[C@H](OC)c1ccccc1Br	-0.0438	0.266 (inactive)	0.189 (inactive)	-0.971 (inactive)	-0.868 (inactive)	-0.112	-0.128	0.258	0.466	0.153
CCCCCN1CC=CC23O[C@@H]4C=CCOC(=O)[C@@H]4[C@H]2C(=O)N(CCCCCCO)[C@@H]3C1=O (stereo not given in full)	-0.485	0.0442 (inactive)	0.851 (inactive)	-0.342 (inactive)	0.124 (inactive)	-0.976	-0.15	-1.78	-0.966	-0.837
COC(=O)[C@H](C)NC(=O)CCC1CC(OC(=O)NCc2cccc3ccccc23)CC2(CCCC(COC(=O)NCCc3ccc(Cl)cc3)O2)O1 (stereo not given in full)	-0.173	-0.006 (inactive)	-0.494 (inactive)	0.2 (inactive)	0.45 (inactive)	0.558	-0.152	0.405	0.353	0.569
CC(C)(C)OC(=O)CC[C@]1(C(N)=O)COC(c2ccc(OCCCO)cc2)=N1	0.681	0.0853 (inactive)	0.361 (inactive)	-0.585 (inactive)	-0.438 (inactive)	0.248	0.923	0.833	0.493	-0.769
CO[C@@H]1COC(=O)[C@H](C)NC(=O)[C@@H](C)COC(=O)CCC[C@H]1C	-0.0361	-0.639 (inactive)	0.019 (inactive)	0.085 (inactive)	0.396 (inactive)	-0.185	-0.128	0.738	0.462	1.24
COC(=O)[C@@]1(Cc2ccc(F)cc2)[C@H]2c3cc(C(=O)N(C)C)n(Cc4ccc(OC)c(OC)c4)c3C[C@H]2CN1C(=O)c1ccccc1	0.702	-3.26 (inactive)	-0.642 (inactive)	0.194 (inactive)	0.426 (inactive)	0.319	0.351	0.0209	0.1	-0.715
O=C1O[C@@H](c2ccccc2)[C@@H](c2ccccc2)N2[C@@H](c3ccc(OCCO)cc3)[C@]3(C(=O)Nc4ccc(C#CCCO)cc43)[C@@H](C(=O)N3CCCCCCC3)[C@H]12	0.825	-1.11 (inactive)	-0.928 (inactive)	-0.168 (inactive)	0.0629 (inactive)	2.31	1.75	0.782	1.31	1.59
COc1ccc(O[C@H]2C=C[C@@H](c3ccccc3)O[C@@H]2COC(=O)CCC(C)=NOCC[C@@H]2C=C[C@H](OC(C)=O)[C@@H](COC(C)=O)O2)cc1	-0.0096	-1.06 (inactive)	0.57 (inactive)	0.918 (inactive)	0.378 (inactive)	0.0903	-0.0736	1.56	0.43	0.661
COc1ccc(COC(=O)NN=C2C[C@@H](O)[C@@H](O)[C@@H]3[C@@H]4C(=O)N(c5ccc(F)cc5F)C(=O)[C@@H]4CC[C@@H]23)cc1	-0.207	0.0335 (inactive)	1.02 (inactive)	1.61 (inactive)	-0.0874 (inactive)	0.509	-0.0762	-0.372	0.389	-1.13
C=CCOC(=O)[C@H]1[C@@H]2C(=O)O[C@@H](c3ccccc3)[C@@H](c3ccccc3)N2[C@@H](c2ccc(OCCOC(=O)[C@H]3C[C@H]4C(=O)N[C@@H](Cc5ccccc5)C(=O)N4[C@H]3c3ccc(O)cc3)cc2)[C@]12C(=O)Nc1ccccc12	0.354	-0.155 (inactive)	-0.0202 (inactive)	0.285 (inactive)	-0.231 (inactive)	-0.261	-0.171	0.419	0.278	1.92
Cc1ccc(S[C@]2(C(=O)NCC(F)(F)F)CC(=O)N(Cc3ccccc3Cl)[C@@H]2c2ccc(CO)cc2I)cc1	-0.273	-1.36 (inactive)	0.977 (inactive)	3.13 (inactive)	2.82 (inactive)	-0.809	-0.152	-0.396	0.288	-0.155
